These results are taken from PubChem BioAssay (Tox21).

Test [1] is described as follows: qHTS assay to identify small molecule antagonists of the thyroid receptor (TR) signaling pathway - cell viability counter screen (AID 743064). Also: nearly all actives have a fitted effect of over 50% in size. Also: potency is read from the fitted curve at half-maximal effect. In outline:
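GH3.TRE-Luc rat pituitary cells dosed after 4 hr plating, co-stimulated with T3 at 1 nM final, incubated 23.5 h at 37 C. Viability measured in the same wells by CellTiter-Fluor fluorescence after 30 min further at 37 C.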
(In general: In qHTS, concentration-response curves come from the screen itself.)

Test [2] is described as follows: qHTS assay to identify small molecule antagonists of the thyroid receptor (TR) signaling pathway (AID 743065). Also: nearly all actives have a fitted effect of over 55% in size. Also: potency is read from the fitted curve at half-maximal effect. Summed up: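 GH3.TRE-Luc rat pituitary cells (two TREs driving luciferase) were dosed with compound, then stimulated with 1 nM T3 (final) for 23.5 h at 37 C. ONE-Glo luminescence was the read-out, with CellTiter-Fluor fluorescence as the cytotoxicity counter-screen.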

Test [3] deals with Estrogen receptor (Homo sapiens) (UniProt P03372). Description: qHTS assay to identify small molecule antagonists of the estrogen receptor alpha (ER-alpha) signaling pathway (AID 743069; active = well fitted curve in the direction sought with a large enough effect in the signal ratio in the repeat runs, not every such curve was filed as active; inconclusive = weak or mixed curves, or effect the other way; inactive = no such curve, though single readings can be large or run the other way; the % refers to the signal ratio; also: potency is read from the fitted curve at half-maximal effect). Summed up: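 Beta-lactamase FRET fluorescence is read after 2 hr at room temperature with LiveBLAzer B/G substrate. Before that, ER-alpha-bla HEK293 cells sit 4 hr after plating, then receive compound plus 17beta-estradiol and incubate 18 hr at 37C.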

Test [4] shares this target. The experiment in a line: qHTS assay to identify small molecule agonists of the estrogen receptor alpha (ER-alpha) signaling pathway (AID 743075; calls by dose curve;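 also: HEK293 GripTite cells with ER-alpha and UAS-driven beta-lactamase reporter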).
Test [5] can be described thus: qHTS assay to identify small molecule antagonists of the estrogen receptor alpha (ER-alpha) signaling pathway using the BG1 cell line - cell viability counter screen (AID 743081).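 Also: compound given together with 17beta-estradiol as the ER stimulus; nearly all actives have a fitted effect of over 45% in size.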 Also: potency is read from the fitted curve at half-maximal effect.
Test [6] relates to thyroid hormone receptor (rat, GH3 cells). The experiment in a line: qHTS assay to identify small molecule agonists of the thyroid receptor (TR) signaling pathway (AID 743066; calls by dose curve; also: potency is read from the fitted curve at half-maximal effect).
A short description of test [7]: qHTS assay to identify small molecule antagonists of the estrogen receptor alpha (ER-alpha) signaling pathway - cell viability counter screen (AID 743074; calls by dose curve;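 also: HEK293 cells carrying ER-alpha-UAS-bla reporter stimulated with 17beta-estradiol; nearly all actives have a fitted effect of over 45% in size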; also: potency is read from the fitted curve at half-maximal effect).
The target of test [8] is Estrogen receptor (Homo sapiens) (UniProt P03372). Description: qHTS assay to identify small molecule agonists of the estrogen receptor alpha (ER-alpha) signaling pathway using the BG1 cell line (AID 743079). Also: nearly all actives have a fitted effect of over 20% in size. Also: potency is read from the fitted curve at half-maximal effect.
A short description of test [9]: qHTS assay to identify small molecule antagonists of the estrogen receptor alpha (ER-alpha) signaling pathway using the BG1 cell line (AID 743080; calls by dose curve;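 also: BG1 cells stimulated with 17beta-estradiol alongside compound; nearly all actives have a fitted effect of over 25% in size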; also: potency is read from the fitted curve at half-maximal effect). Conditions: BG1Luc4E2 ERE-luciferase antagonist mode, luminescence; activity change, negative = inhibition: at 70.3 µM (top of the series). In outline:
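Readout is ONE-Glo luminescence, taken 30 min at room temperature after reagent addition, preceded by a CellTiter-Fluor viability read; BG1-Luc-4E2 cells had received compound and 17beta-estradiol for 21.5 h at 37 C.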

In a further test the target is Aromatase (Homo sapiens) (UniProt P11511). The experiment in a line: qHTS assay to identify aromatase inhibitors (AID 743083). Also: nearly all actives have a fitted effect of over 55% in size. Also: potency is read from the fitted curve at half-maximal effect.

The structures appear in SMILES notation. Values joined by “and” are separate entries in the source; they are usually repeats but may differ in a detail not shown here. Equal entries are not always repeated. Where a structure was tested more than once in an assay, its records may differ in their call. Active and inactive are the calls of the source. Unless noted, calls follow the shape of the dose curve; as a rule, active = well fitted curve in the direction sought with a large enough effect in the repeat runs; inconclusive = weak or mixed curves; inactive = no such curve, though single readings can be large; an effect the other way counts as inactive or inconclusive.

Sequence of Aromatase (Homo sapiens) (P11511 whole entry, looked up): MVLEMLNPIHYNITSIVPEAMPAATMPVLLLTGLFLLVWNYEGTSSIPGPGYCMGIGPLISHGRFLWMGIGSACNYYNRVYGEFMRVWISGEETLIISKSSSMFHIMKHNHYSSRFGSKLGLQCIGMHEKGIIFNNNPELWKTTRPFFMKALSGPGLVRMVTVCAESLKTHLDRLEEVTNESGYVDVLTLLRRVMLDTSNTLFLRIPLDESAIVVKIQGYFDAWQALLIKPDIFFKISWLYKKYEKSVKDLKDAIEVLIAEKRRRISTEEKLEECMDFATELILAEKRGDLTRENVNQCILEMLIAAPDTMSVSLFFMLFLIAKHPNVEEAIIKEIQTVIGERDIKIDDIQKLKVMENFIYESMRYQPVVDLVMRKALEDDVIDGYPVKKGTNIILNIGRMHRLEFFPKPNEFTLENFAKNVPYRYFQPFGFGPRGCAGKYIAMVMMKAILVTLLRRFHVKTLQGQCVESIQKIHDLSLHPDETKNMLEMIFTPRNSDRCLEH
Sequence of Estrogen receptor (Homo sapiens) (P03372 whole entry, looked up): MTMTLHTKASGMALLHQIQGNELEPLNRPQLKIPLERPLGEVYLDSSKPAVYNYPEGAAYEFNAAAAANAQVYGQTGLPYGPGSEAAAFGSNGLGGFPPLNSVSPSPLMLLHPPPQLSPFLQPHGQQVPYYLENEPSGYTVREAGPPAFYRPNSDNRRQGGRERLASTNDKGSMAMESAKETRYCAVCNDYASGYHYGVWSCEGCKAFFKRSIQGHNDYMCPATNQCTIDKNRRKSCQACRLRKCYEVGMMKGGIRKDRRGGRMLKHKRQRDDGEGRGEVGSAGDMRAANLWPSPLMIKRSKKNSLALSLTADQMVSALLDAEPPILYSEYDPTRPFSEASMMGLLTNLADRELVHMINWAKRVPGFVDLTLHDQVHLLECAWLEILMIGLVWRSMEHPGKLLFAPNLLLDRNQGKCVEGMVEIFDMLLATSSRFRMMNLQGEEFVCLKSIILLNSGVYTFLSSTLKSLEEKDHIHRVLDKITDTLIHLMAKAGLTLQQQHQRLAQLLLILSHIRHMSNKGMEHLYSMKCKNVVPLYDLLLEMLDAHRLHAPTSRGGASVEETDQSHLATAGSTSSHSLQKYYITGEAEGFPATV

As to `COc1ccc(OC(F)(F)F)cc1CN[C@H]1CCCN[C@H]1c1ccccc1`, the Potency in test [1] and in test [2] was 24.3 µM (active) throughout. Also, the Potency result in test [3], in test [4] and in test [5] was “inactive” each time.
In the case of `CC(=O)CCC(=O)O`, the Potency entry in test [1], in test [6], in [3], in test [7], in test [4] and in test [9] was “inactive” in each case. Besides, the Potency result (in test [5]; with Aromatase (Homo sapiens)) was “inactive” each time. Also, the Potency in test [8] is 15 µM (active) and inactive.
For `CC1(C)O[C@@H]2C[C@H]3[C@@H]4CCC5=CC(=O)C=C[C@]5(C)[C@@]4(F)[C@@H](O)C[C@]3(C)[C@]2(C(=O)CO)O1`, the Potency result (in test [1]; in [2]; in test [6]; in test [7]; in test [5]; with Aromatase (Homo sapiens)) was “inactive” throughout.
On to `CCOC(N)=O`, for which the Potency entry in test [1], in test [2], in test [6], in test [3], in test [7] and in test [4] was “inactive” each time. For the same compound, the Potency entry (in test [8]; in [9]; in [5]; with Aromatase (Homo sapiens)) was “inactive” in each case.
For `CCCCCCc1ccc(O)cc1O`, the Potency in test [2] was 61.3 µM (active); with Aromatase (Homo sapiens), “inactive and 61.1 µM (active)”. The Potency entry in test [6], in [7] and in test [5] was “inactive” each time.
On to `O=C1NS(=O)(=O)c2ccccc21`, for which the Potency entry (in test [7]; in [5]; with Aromatase (Homo sapiens)) was “inactive” throughout.
In the case of `C=C1CC[C@H](O)C/C1=C\C=C1/CCC[C@]2(C)[C@@H]([C@H](C)CCCC(C)C)CC[C@@H]12`, the Potency in [2] was 21.1 µM (active) and 30.4 µM (active). In addition, the Potency result (in [7]; in [4]; in test [8]; in [9]; in [5]; with Aromatase (Homo sapiens)) was “inactive” each time.
Take `NC(=O)c1cccnc1`: the Potency entry in [3], in test [7], in test [4], in [8], in [9] and in [5] was “inactive” each time. For the same compound, in the test with Aromatase (Homo sapiens), the Potency result is “inactive”.
As for `O=C(O)c1ccccc1`, the Potency entry (in test [3]; in test [7]; in [4]; in test [9]; in test [5]; with Aromatase (Homo sapiens)) was “inactive” each time. For the same compound, the Potency in test [8] is 5.1 µM (active) and inactive.
With `CC(O)(P(=O)(O)O)P(=O)(O)O`, the Potency result (in test [6]; in [7]; in test [5]; with Aromatase (Homo sapiens)) was “inactive” each time.
As to `CN(C)CCOC(C)(c1ccccc1)c1ccccn1` (centres undefined), the Potency entry (in test [7]; in test [5]; in the test with Aromatase (Homo sapiens)) was “inactive” in each case.
On to `C/C=C/C=C/C(=O)O`, for which the Potency entry (in test [2]; in [6]; in test [7]; in test [5]; in the test with Aromatase (Homo sapiens)) was “inactive” throughout.
On to `O=C1O[C@H]([C@@H](O)CO)C(O)=C1O`, for which the Potency result in [6] is “inactive and 34.3 µM (active)”. Moreover, the Potency entry (in [7]; in [5]; with Aromatase (Homo sapiens)) was “inactive” throughout.
On to `Cc1cc(=O)oc2cc(O)ccc12`, for which the Potency result in test [6], in test [3], in [7], in test [4], in test [8] and in [9] was “inactive” throughout. In addition, the Potency entry (in test [5]; with Aromatase (Homo sapiens)) was “inactive” in each case.
Regarding `CCCC[P+](CCCC)(CCCC)CCCC`, the Potency entry (in [2]; in test [6]; in test [7]; in test [5]; in the test with Aromatase (Homo sapiens)) was “inactive” each time.
Take `CN[C@H]1CC[C@@H](c2ccc(Cl)c(Cl)c2)c2ccccc21`: the Potency in test [2] was 6.68 µM (active). Moreover, the Potency result in test [4] and in [5] was “inactive” each time.
In the case of `NC(=O)n1c(O)c(C(=O)c2cccs2)c2cc(Cl)ccc21`, the Potency in [2] was 29.8 µM (active); in test [3] it was 21.3 µM [inconclusive] (active); in test [9], 29.8 µM (active). Moreover, the Potency result in test [7] and in test [4] was “inactive” in each case.
Regarding `CS(=O)(=O)OCCCCOS(C)(=O)=O`, the Potency result (in [3]; in test [7]; in test [4]; in [9]; in test [5]; in the test with Aromatase (Homo sapiens)) was “inactive” throughout. For the same compound, in [8], the Potency was 11.9 µM (active) and inactive.
With `CCN(Cc1c(F)cccc1Cl)c1c([N+](=O)[O-])cc(C(F)(F)F)cc1[N+](=O)[O-]`, the Potency entry in [6], in [7], in test [4], in test [9] and in [5] was “inactive” in each case. The Potency in test [8] was 21.7 µM (active); with Aromatase (Homo sapiens), 27.3 µM (active).
With `F[B-](F)(F)F`, the Potency entry (in test [2]; in test [6]; in test [7]; in [5]; with Aromatase (Homo sapiens)) was “inactive” throughout.
Consider `Cn1c(=O)c2c(ncn2C)n(C)c1=O`, for which the Potency entry (in [7]; in test [5]; in the test with Aromatase (Homo sapiens)) was “inactive” throughout.
As for `Cc1cn([C@H]2C=C[C@@H](CO)O2)c(=O)[nH]c1=O`, the Potency result (in test [2]; in test [6]; in test [7]; in test [5]; with Aromatase (Homo sapiens)) was “inactive” throughout.
As for `Cc1c(C(=O)O)c(O)cc2c1C(=O)c1c(O)c([C@@H]3O[C@H](CO)[C@@H](O)[C@H](O)[C@H]3O)c(O)c(O)c1C2=O`, the Potency entry in test [6], in test [3], in test [7], in [4] and in test [8] was “inactive” each time. In addition, the Potency in test [5] is 18.8 µM (active) and 29.9 µM (active) and 27.3 µM (active).
Turning to `Cc1ccc(S(=O)(=O)O)cc1`, the Potency result in test [6], in [7] and in [5] was “inactive” throughout.
For `O=C(O)CC(O)C(=O)O` (centres undefined), the Potency entry (in [7]; in [5]; with Aromatase (Homo sapiens)) was “inactive” throughout.
Consider `CN1CCc2cccc3c2[C@H]1Cc1ccc(O)c(O)c1-3`, for which the Potency result in test [3], in [7] and in test [4] was “inactive” in each case. Further, the Potency was 69.3 µM (active) in [5]; 21.9 µM (active) and 11.4 µM (active) with Aromatase (Homo sapiens).
Consider `CCCCCCCCCCCC[N+](C)(C)Cc1ccccc1`, for which the Potency in [2] was 5.31 µM (active) and 9.5 µM (active) and 11.8 µM (active); in [7] it was 10.7 µM (active) and 24.1 µM (active) and 26.7 µM (active); in test [5], “inactive and 74.5 µM (active)”; in the test with Aromatase (Homo sapiens), 29.8 µM (active) and 42.4 µM (active) and 37.4 µM (active). The Potency entry in [6] was “inactive”.
As for `COc1ccc2cc(S(=O)(=O)N[C@H](CC(=O)N[C@H](Cc3ccc(CN4[C@H](C)CCC[C@@H]4C)cc3)C(=O)N(C)C(C)C)c3ccc4c(c3)OCO4)ccc2c1`, the Potency was 3.65 µM (active) in test [2], 52 µM (active) in test [7], 9.17 µM (active) in test [5] and 46 µM (active) in the test with Aromatase (Homo sapiens). Also, in [3], the Potency result was “inactive”.
`Cc1cc(C)nc(NS(=O)(=O)c2ccc(N)cc2)n1`: the Potency result (in test [2]; in test [7]; in test [5]; in the test with Aromatase (Homo sapiens)) was “inactive” each time. For the same compound, the Potency result in test [6] was “inactive and 69.4 µM (active)”.
Consider `O=C1c2c(O)cccc2Cc2cccc(O)c21`, for which the Potency result (in test [2]; in test [6]; in test [7]; in [5]; in the test with Aromatase (Homo sapiens)) was “inactive” in each case.
Turning to `C1=CC2C3C=CC(C3)C2C1` (centres undefined), the Potency result in [2], in [6] and in test [5] was “inactive” throughout.
For `COc1ccc(CN(CCN(C)C)c2ccccn2)cc1`, the Potency entry in test [6], in [7] and in test [5] was “inactive” in each case.
Regarding `CC1(C)S[C@@H]2[C@H](NC(=O)[C@H](N)c3ccccc3)C(=O)N2[C@H]1C(=O)O`, the Potency entry (in test [7]; in test [5]; with Aromatase (Homo sapiens)) was “inactive” each time.
